# Only some compounds are listed: those with a hit (about 2.2% of all), similar ones and a draw of the others.
# PGC1a acetyl inh = modulators of PGC1a acetylation; U2OS PGC1a acetylation, AlphaScreen anti-acetyl-lysine; with virally co-expressed GCN5 acetyltransferase; inhibition, % at 15.6 µM; 350,000 compounds, 0.17% hits; AID 651687;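 active means every replicate shows inhibition of at least 40%; inconclusive means mean inhibition at least 40% but some replicate below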;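 further: 0% = neutral control wells and 100% = positive control wells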
# MITF TRPM1 inh = MITF TRPM1 promoter inhibition in SK-MEL-5 cells; SK-MEL-5 TRPM1 promoter luciferase, 24 h; inhibition, % at 12.5 µM; 330,000 compounds, 0.83% hits; AID 488899;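 active means mean inhibition across replicates of 60% or more, whatever share of single replicates reaches that level; inconclusive means some that reach 60%, reason not given; inactive means mean inhibition across replicates below 60%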
# LGR2 antag = inhibitors of bursicon-induced Drosophila LGR2 receptor cAMP signaling; HEK293 LGR2, CRE-luciferase, bursicon-stimulated, 4 h; inhibition, % at 9.99 µM; 380,000 compounds, 0.35% hits;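 active means drop in luminescence signal, shown as inhibition above about 50% in the replicate tests, limit read from the data, passing the limit was not always enough; inconclusive means probably only some replicates passing the limit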;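 further: agonist challenge used bursicon conditioned medium at about half maximal strength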
# PAX8 inh HTS = lowers PAX8-driven luciferase in RMG-I cells; 360,000 compounds, 1.2% hits; AID 652154; RMG-I TPO-luciferase reporter, SteadyGlo, 24 h; inhibition, % at 12.6 µM;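 active means mean replicate inhibition at least 60% with every replicate also reaching 60%; inconclusive means only one of the two criteria is met; inactive means mean below 60% and not all replicates reaching 60%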;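 further: luciferase light reporting Pax8 driven TPO promoter activity; plate controls were median of neutral control wells for no effect and mitoxantrone controls for full effect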
# EBV LMP1 NFkB = reduces LMP1-driven NF-kappaB luciferase signal; LMP1-induced NF-kappaB luciferase reporter cells, luminescence; inhibition, % at 12.5 µM; 350,000 compounds, 0.69% hits; AID 504558; in the data active means inhibition above about 41%; inconclusive means no clear call, values can overlap the other calls;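 further: 0% = neutral control wells and 100% = reference inhibitor control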
# EWS-Fli inh = blocks EWS/Fli oncoprotein-driven transcription; inhibition, % at 12.6 µM; A673 NR0B1-luciferase reporter, viability-normalised; AID 651661; 350,000 compounds, 0.67% hits;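 active means mean inhibition of at least 50% after viability correction, with every replicate also passing that limit; inconclusive means mean reaches 50% but only one of two replicates passes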;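 further: firefly luciferase signal divided by Alamar Blue viability fluorescence both relative to DMSO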
# Active calls of the source: *; u = inconclusive; x = no result shown.
SMILES,PGC1a acetyl inh,MITF TRPM1 inh,LGR2 antag,PAX8 inh HTS,EBV LMP1 NFkB,EWS-Fli inh
FC(F)(Cl)c1nnc2ccc(Cl)nn12,-12,16,11,74*,7,-8
Cc1ccc(C)c(NC(=O)COC(=O)c2cccc3c2C(=O)c2ccccc2C3=O)c1,-16,23,2,64*,16,2
C[C@@H]1CN([C@@H](C)CO)C(=O)c2cc(NS(=O)(=O)c3ccc(Cl)cc3)ccc2O[C@@H](C)CCCCO[C@H]1CN(C)C,3,x,0,80*,x,-2
CCCC(=O)Nc1ccc2c(c1)C(=O)N(C)[C@@H]1CC[C@@H](CC(=O)N3CCc4ccccc4C3)O[C@@H]1CO2,1,x,0,6,x,6
O=C(COC(=O)c1c2c(nc3ccccc13)CCN(Cc1ccccc1)C2)Nc1c(F)cccc1F,x,7,20,73*,11,x
CC(C)(C)C(=O)Cn1ncc(Br)c(Br)c1=O,x,93*,103*,32,61*,28
C[C@@H](NC(=O)[C@H]1[C@H](CO)[C@H]2Cn3c(cccc3=O)[C@@H]1N2C(=O)C1CCCC1)c1ccccc1,x,x,-28,x,x,4
Cc1noc(C)c1S(=O)(=O)Nc1ccc2c(c1)C(=O)N([C@@H](C)CO)C[C@@H](C)[C@H](CN(C)Cc1ccc(C(F)(F)F)cc1)OCCCC[C@H](C)O2,29,x,-4,64*,x,x
CCCNC(=O)N1C[C@@H](C)[C@@H](OC)CN(C)C(=O)c2ccc(NS(C)(=O)=O)cc2OC[C@H]1C,-9,x,11,x,x,0
COCCn1c(C)cc(C(=O)CSc2nc3ccccc3s2)c1C,8,9,61*,-7,10,x
CCS(=O)(=O)c1ncc(Cl)c(C(=O)Nc2ccc(S(=O)(=O)N(C)c3ccccc3)cc2)n1,x,98*,9,110*,57*,x
CC(=O)Nc1ccc(S(=O)(=O)N2CCCC2)cc1,x,1,-12,3,71*,-5
O=C(Nc1ccc(N2CCN(C(=O)c3ccccc3)CC2)cc1)c1ccc(Br)o1,-52,-5,x,x,7,x
Cc1ccc(/C=N/Nc2cccc(C(=O)O)c2)s1,x,52,58*,53,14,x
Fc1cccc(Cl)c1/C=N/n1c(-c2cccnc2)n[nH]c1=S,6,-1,2,-18,52*,-12
Cn1nc2c3cc(F)ccc3n(Cc3ccc(F)cc3)cc-2c1=O,x,-1,-12,11,-2,4
CC(=O)N/C(=C\c1ccccc1)C(=O)NC(C)C(=O)O (configuration not stated),-8,5,23,2,-9,-12
CC1=C/C(=C(/c2cc(C)c(O)c(Br)c2)c2ccccc2S(=O)(=O)O)C=C(Br)C1=O,x,47,6,77*,21,-32
Nc1c2ccccc2nc2ccccc12,12,84*,96*,-12,-20,45
CN(C)c1ccc2c(c1)[C@@H]1C[C@@H](CC(=O)N3CCc4ccccc4C3)O[C@H](CO)[C@@H]1O2,2,x,-1,1,x,0
CO[C@@H]1CN(C)C(=O)c2ccc(NC(C)=O)cc2OC[C@H](C)N(C(=O)c2ccncc2)C[C@@H]1C,2,x,16,x,x,-6
CC(C)OCCCNC(=O)C1CCC(CNS(=O)(=O)c2ccccc2)CC1 (configuration not stated),x,-7,14,-9,67*,-4
O=S(=O)(CCSc1nc2ccccc2s1)c1nc2ccccc2s1,-20,39,x,104*,6,x
O=C(Nc1ncc([N+](=O)[O-])s1)c1ccc2c(c1)OCO2,x,65*,91*,75*,55*,49
Cc1ccc(S(=O)(=O)N(C)C[C@H]2OCCCC[C@H](C)Oc3ccc(NS(=O)(=O)c4ccc(Cl)cc4)cc3C(=O)N([C@@H](C)CO)C[C@H]2C)cc1,7,x,-2,25,x,-6
SMILES,PGC1a acetyl inh,MITF TRPM1 inh,LGR2 antag,PAX8 inh HTS,EBV LMP1 NFkB,EWS-Fli inh
COCC(=O)N1[C@H](CO)[C@@H]2c3ccccc3N(C(=O)c3ccncc3)C[C@@H]21,1,x,8,-6,x,-1
CCS(=O)(=O)Nc1ccc2c(c1)C(=O)N(C)[C@H]1CC[C@@H](CC(=O)OC)O[C@H]1CO2,-1,x,15,-30,x,8
O=C(Nc1ccccc1O)c1ccc(NS(=O)(=O)c2cccc3cccnc23)cc1,x,40,-45,28,47*,43
CO[C@H]1CN(C)C(=O)c2ccc(NS(=O)(=O)c3ccccc3C)cc2OC[C@@H](C)NC[C@H]1C,2,x,22,x,x,-13
COc1ccccc1C(=O)NC(=O)CSc1nnc(N)s1,0,-7,-10,4,42*,0
S=C1SCN(Cc2ccccc2)CN1Cc1ccco1,4,x,-2,3,42*,1
C[C@H](CO)N1C[C@H](C)[C@H](CN(C)C(=O)Nc2ccc(F)cc2)OCCCC[C@H](C)Oc2ccc(NS(=O)(=O)c3ccc(Cl)cc3)cc2C1=O,6,x,12,61*,x,6
C[C@H](CO)N1C[C@H](C)[C@@H](CN(C)C(=O)Cc2ccccc2)OCc2ccccc2-c2c(n(C)c3ccccc23)C1=O,-1,x,42,66*,x,9
COc1cc(/C=N\NC(=O)c2ccc(-c3ccccc3)cc2)cc(OC)c1OC(C)=O,x,-27,-30,100*,x,x
COc1ccc(C(=O)N/C(=C\c2cn(C)c3ccccc23)C(=O)OCC(C)C)cc1,x,-3,-15,70*,-13,12
COc1ccc(OC)c(CCNC(=O)Cn2nc(C)c3c(C)n(-c4ccc(C)cc4)nc3c2=O)c1,8,47,12,71*,1,16
CCOC(=O)c1sc2nc(C)nc(Nc3ccccc3)c2c1C,-6,14,-31,-10,6,6
Cc1nc2c(nc1C)C(=O)c1ccccc1C2=O,-3,105*,39,6,3,21
C[C@@H]1CN([C@@H](C)CO)C(=O)c2cc(NC(=O)C3CCCCC3)ccc2O[C@H]1CN(C)Cc1ccc(C(=O)O)cc1,-8,x,8,x,x,-2
COc1cccc(S(=O)(=O)N(C)C[C@@H]2OCc3ccccc3-c3c(n(C)c4ccccc34)C(=O)N([C@@H](C)CO)C[C@@H]2C)c1,3,x,14,82*,x,7
Cc1ccc(S(=O)(=O)NC(C)c2ccccc2)cc1[N+](=O)[O-] (configuration not stated),16,1,-16,17,50*,2
N#Cc1cccc(-c2ccc3c(c2)[C@H]2[C@H](CCN2C(=O)c2ccc4c(c2)OCO4)[C@H](CO)N3)c1,-7,x,28,33,x,17
COc1ccc(N=N/C(=C\O)C(=O)c2cccs2)cc1,-10,7,-25,-41,13,-23
